From PubChem BioAssay (NCATS) come the findings set out here.

Where “and” joins values, the source holds several entries; their conditions need not be identical. Equal entries are not always repeated. Records with an inconclusive call do not appear. Values without a mark were called inactive. Calls of active or inactive are those of the source. Calls come from the whole dose curve; as a rule, active = well fitted inhibition curve with a large enough effect; inconclusive = small, poorly fitted or top-dose-only effect; inactive = flat fitted curve, though single readings scatter.

Assay [1] deals with SC27B. Description: qHTS profiling for inhibitors of Plasmodium falciparum proliferation (AID 504749). Particulars: P. falciparum in erythrocytes, SYBR Green DNA, 72 h; series mostly up to 28.7 µM. The gist of the method:
(§1)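 P. falciparum-infected erythrocytes (0.3% parasitemia, 2.5% hematocrit final) were exposed to compounds for 72 h at 37 C in 5% CO2, then lysed with SYBR Green buffer overnight at room temperature; parasite DNA fluorescence was normalized to artemisinin and DMSO controls.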
On the technique in general: qHTS replaces the single test concentration by a dilution series.

Assay [2] has as its system TAB109. The assay is described as above. Particulars: P. falciparum in erythrocytes, SYBR Green DNA, 72 h; series mostly up to 28.7 µM. The gist of the method: as §1
Assay [3] relates to TAB113. Described as above. To be noted: P. falciparum in erythrocytes, SYBR Green DNA, 72 h; series mostly up to 28.7 µM. The gist of the method: as §1
In assay [4] the test system is TAB165. The assay is described as above. Particulars: P. falciparum in erythrocytes, SYBR Green DNA, 72 h; series mostly up to 28.7 µM. The gist of the method: as §1
In assay [5] the test system is W2. The assay is described as above. Particulars: P. falciparum in erythrocytes, SYBR Green DNA, 72 h; series mostly up to 28.7 µM. The method in brief: as §1
The test system of assay [6] is KB-3-1. The assay is described as follows: Cytotoxic Profiling of Annotated Libraries Using Quantitative High-Throughput Screening (AID 1296008). For max response: % is set by controls: 0 for no effect and ±100 for the full control effect. Particulars: Five cell lines viability, CellTiter-Glo ATP luminescence, 48-72 h; max response: stronger effect = lower value. The method in brief: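 Compounds were pin-transferred onto cells and incubated 48 or 72 hr at 37 degree Celsius, 95% humidity. CellTiter-Glo was added, plates sat 10 min at room temperature, then ATP-coupled luminescence was imaged as the viability read-out.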
Note: nearly all actives have a fitted effect of over 60% in size.
Potency is the fitted concentration of half-maximal effect.

On to `CCOC(=O)C1=CC2(CC)CCCN3CCc4c(n1c1ccccc41)C32` (centres undefined), for which the Potency in assay [1] is 10 µM (active); in assay [2], 7.94 µM (active); in assay [3] it was 11.2 µM (active); in assay [4], 7.94 µM (active).
Turning to `CCCCC/C=C\C/C=C\CCCCCCCC(=O)O`, the Potency result in assay [1], in assay [2], in assay [3], in assay [4] and in assay [5] was “inactive” each time. In addition, the max response in assay [6] was -13.1%.
`O=C(Nc1cccc(C(F)(F)F)c1)c1cc(Br)cc(Br)c1O`: the Potency was 8.91 µM (active) in assay [1]; 12.6 µM (active) in assay [3]; 14.1 µM (active) in assay [4]; 6.75 µM (active) in assay [5]; 16.4 µM (active) in assay [6].
`C=CCSSSCC=C`: the Potency entry in assay [1], in assay [2], in assay [3], in assay [4] and in assay [5] was “inactive” each time. Besides, the max response in assay [6] is -7.72%.
With `C#CCOc1ccc2c(C)cc(=O)oc2c1`, the Potency entry in assay [1], in assay [2], in assay [3] and in assay [4] was “inactive” each time.
As for `CCOc1ccc2c(c1)C(C)=CC(C)(C)N2`, the Potency entry in assay [1], in assay [2], in assay [3], in assay [4] and in assay [5] was “inactive” in each case. Also, the max response in assay [6] is -2.71%.
`CCN(CC)CCOc1ccc(-c2nc3cc(Cl)ccc3s2)cc1`: the Potency entry in assay [1] is “inactive”.
Consider `CC1=C(/C=C/C(C)=C/C=C/C(C)=C/C=C/C=C(C)/C=C/C=C(C)/C=C/C2=C(C)CCCC2(C)C)C(C)(C)CCC1`, for which the Potency result in assay [1], in assay [2], in assay [3], in assay [4] and in assay [5] was “inactive” each time. The max response in assay [6] was -7.35%.
As to `CCC(=O)NCCC1CCc2ccc3c(c21)CCO3` (centres undefined), the Potency result in assay [1], in assay [2], in assay [3], in assay [4] and in assay [5] was “inactive” throughout. Besides, the max response in assay [6] was -7.29%.
Turning to `CCCCCC(CC)COC(=O)CC(C(=O)OCC(CC)CCCC)S(=O)(=O)O` (centres undefined), the Potency entry in assay [1], in assay [2], in assay [3] and in assay [4] was “inactive” in each case.
Turning to `CCCCCCCCCCCCCC[n+]1ccc(C)cc1`, the Potency is 3.98 µM (active) in assay [1]; 2.24 µM (active) in assay [2]; 3.98 µM (active) in assay [3]; 3.98 µM (active) in assay [4]; 1.69 µM (active) in assay [5]; 18.4 µM (active) in assay [6].
For the molecule `CO[C@H](C(=O)[C@@H](O)[C@@H](C)O)C1Cc2cc3cc(O[C@H]4C[C@@H](O[C@H]5C[C@@H](O)[C@H](O)[C@@H](C)O5)[C@@H](O)[C@@H](C)O4)c(C)c(O)c3c(O)c2C(=O)[C@H]1O[C@H]1C[C@@H](O[C@H]2C[C@@H](O[C@H]3C[C@](C)(O)[C@H](O)[C@@H](C)O3)[C@H](O)[C@@H](C)O2)[C@H](O)[C@@H](C)O1` (some centres undefined), the Potency in assay [1] is 0.126 µM (active); in assay [2], 0.141 µM (active); in assay [3], 0.0891 µM (active); in assay [4], 0.126 µM (active); in assay [5], 0.169 µM (active); in assay [6], 1.16 µM (active).
`Nc1c(N=Nc2ccc(-c3ccc(N=Nc4cc(S(=O)(=O)O)c5ccccc5c4N)cc3)cc2)cc(S(=O)(=O)O)c2ccccc12`: the Potency entry in assay [1], in assay [2], in assay [3], in assay [4] and in assay [5] was “inactive” throughout. The max response in assay [6] was -9%.
`CO[C@H]1C[C@@H]2CC[C@@H](C)[C@@](O)(O2)C(=O)C(=O)N2CCCC[C@H]2C(=O)O[C@H]([C@H](C)C[C@@H]2CC[C@@H](OCCO)[C@H](OC)C2)CC(=O)[C@H](C)/C=C(\C)[C@@H](O)[C@@H](OC)C(=O)[C@H](C)C[C@H](C)/C=C/C=C/C=C/1C`: the Potency is 1.41 µM (active) in assay [1]; 1.78 µM (active) in assay [2]; 1.12 µM (active) in assay [3]; 1.12 µM (active) in assay [4]; 0.757 µM (active) in assay [5]. The max response in assay [6] was -27.1%.
Consider `COC(=O)[C@H]1[C@H]2CC3c4[nH]c5ccccc5c4CCN3C[C@@H]2CC[C@@H]1O` (some centres undefined), for which the Potency entry in assay [1], in assay [2], in assay [3] and in assay [4] was “inactive” each time.
As to `O=CCCCC=O`, the Potency result in assay [1], in assay [2] and in assay [3] was “inactive” throughout. The Potency in assay [5] was 13.5 µM (active). For the same molecule, the max response in assay [6] was -2.08%.
For `CCCCC(=O)O[C@]1(C(=O)CO)[C@H](C)C[C@H]2[C@@H]3CCC4=CC(=O)C=C[C@]4(C)[C@@]3(F)[C@@H](O)C[C@@]21C`, the Potency entry in assay [1] and in assay [3] was “inactive” each time. Besides, in assay [5], the Potency is 13.5 µM (active). Further, in assay [6], the max response was 32.2%.
Take `O=S(=O)(O)O`: the Potency entry in assay [1], in assay [2], in assay [3], in assay [4] and in assay [5] was “inactive” in each case. For the same molecule, the max response in assay [6] was 5.37%.
As for `CCCCCCCC/C=C\CCCCCCCC(=O)O`, the Potency result in assay [1], in assay [3], in assay [4] and in assay [5] was “inactive” each time. Moreover, in assay [6], the max response was 4.43%.
Regarding `O=C(O)c1cc(O)c2c(c1)[O][Bi][O]2`, the Potency entry in assay [1], in assay [2], in assay [3], in assay [4] and in assay [5] was “inactive” throughout. In addition, the max response in assay [6] is 2%.
For the molecule `Cc1c(C)c2c(c(C)c1O)CC[C@@](C)(CCC[C@H](C)CCC[C@H](C)CCCC(C)C)O2`, the Potency result in assay [1], in assay [2], in assay [3], in assay [4] and in assay [5] was “inactive” each time. Besides, the max response in assay [6] was 4.35% and -16.8%.
Turning to `COC(C(=O)C(O)C(C)O)C1Cc2cc3cc(OC4CC(OC5CC(O)C(O)C(C)O5)C(O)C(C)O4)c(C)c(O)c3c(O)c2C(=O)C1OC1CC(OC2CC(OC3CC(C)(O)C(O)C(C)O3)C(O)C(C)O2)C(O)C(C)O1` (centres undefined), the Potency in assay [1] was 0.178 µM (active); in assay [2] it was 0.158 µM (active); in assay [3], 0.141 µM (active); in assay [4], 0.141 µM (active); in assay [5] it was 0.426 µM (active); in assay [6] it was 1.46 µM (active).
`CCCCCCCC(=O)O`: the Potency result in assay [1], in assay [2], in assay [3], in assay [4] and in assay [5] was “inactive” each time. Besides, the max response in assay [6] is -16.7%.
As for `C[C@]12CCC(=O)C=C1CC[C@@H]1[C@@H]2[C@@H](O)C[C@@]2(C)[C@H]1CC[C@]2(O)C(=O)COP(=O)(O)O`, the Potency entry in assay [1], in assay [2], in assay [3], in assay [4] and in assay [5] was “inactive” each time. In assay [6], the max response is 13.4%.
Regarding `CN=C(NC#N)Nc1ccc(C2=NNC(=O)C[C@@H]2C)cc1`, the Potency entry in assay [1], in assay [2], in assay [3] and in assay [4] was “inactive” throughout.
With `IC(I)I`, the Potency result in assay [1], in assay [2], in assay [3], in assay [4] and in assay [5] was “inactive” each time. In addition, the max response in assay [6] was 9.13%.
Take `CC(C(=O)O)c1ccc(N2Cc3ccccc3C2=O)cc1` (centres undefined): the Potency result in assay [1], in assay [2], in assay [3], in assay [4] and in assay [5] was “inactive” in each case. Further, the max response in assay [6] is -24.5%.
Turning to `O=C(O)c1cc(=O)c2c3nc4ccccc4oc-3cc(=O)c2[nH]1`, the Potency result in assay [3] is “inactive”. Also, the max response in assay [6] was -4.67%.
As to `O=C(O)CCC(=O)C(=O)O`, the Potency entry in assay [1], in assay [2], in assay [3] and in assay [5] was “inactive” throughout. Moreover, the max response in assay [6] was -11.9%.
